# Source: PubChem BioAssay (Tox21)
# Several values for one entry are separate records, joined by “and”; a condition that tells them apart may be missing. Identical values can stand only once. Inconclusive results are not listed. Activity calls are given as the source filed them. Calls come from the whole dose curve; as a rule, active = well fitted cell-killing curve with a large enough effect in the repeat runs; inconclusive = weak or mixed curves, or effect the other way; inactive = no such curve, though single readings can be large or run the other way.
# Assay: qHTS assay to identify small molecule agonists of the vitamin D receptor (VDR) signaling pathway - cell viability counter screen (AID 743224); note: nearly all actives have a fitted effect of over 50% in size
# Conditions: VDR-bla HEK293T viability, CellTiter-Glo luminescence, 16 h; series mostly up to 62.6 µM; activity change, negative = cytotoxicity: at the top concentration
# Excerpt: U.S. Tox21 Program National Center for Advancing Translational Sciences [NCATS] NIH Chemical Genomics Center [NCGC] U.S. Environmental Protection Agency [EPA] National Institutes of Environmental Health Sciences [NIEHS] National Toxicology Program [NTP] U.S. Food and Drug Administration [FDA] Tox21 Assay Overview: The vitamin D receptor (VDR), a member of nuclear hormone receptor superfamily, plays a critical role in calcium homeostasis and bone metabolism. It is also involved in cell differentiation and growth, and thrombogenicity. […] The cytotoxicity of the Tox21 compound library against the VDR-bla cell line was tested in parallel by measuring the cell viability using CellTiter-Glo assay (Promega, Madison, WI) in the same wells.
# Tox21 Assay Protocol Summary: VDR-bla cells were dispensed at 2,000 cells/6 uL/well into black wall/clear-bottom 1536-well plates using a Multidrop Combi (Thermo Fisher Scientific, Waltham, MA) dispenser. After the assay plates were incubated at a 37C and 5% CO2 for 4 h, 23 nL of compounds dissolved in DMSO, positive controls or DMSO only was transferred to the assay plate by a Pintool station (Kalypsys, San Diego, CA). The plates were incubated at 37C and 5% CO2 for 16 h. After 1 uL of LiveBLAzerTM B/G FRET substrate was added using a Bioraptr Flying Reagent Dispenser (FRD) workstation (Beckman Coulter, Indianapolis, IN, USA), the plates were incubated at room temperature for 2 h, and fluorescence intensity was measured by an Envision plate reader (PerkinElmer, Shelton, CT). For cell viability readout that measures cytotoxicity, 3 ul/well of CellTiter-Glo reagent was added into the assay plates using a FRD. After 30 min incubation at room temperature, the luminescence intensity in the plates was measured using a ViewLux (PerkinElmer) plate reader.
# % is set by controls: 0 for no effect and ±100 for the full control effect; potency is the fitted concentration of half-maximal effect.
Compound,"activity change, negative = cytotoxicity",Potency
CCCCOC(=O)CO,0.611% (inactive),–
Clc1sc(Cl)c(Cl)c1Cl,-2.41% (inactive),–
NC(=O)c1cccc([N+](=O)[O-])c1,5.09% (inactive),–
O=C1C(c2[nH]c3ccc(S(=O)(=O)O)cc3c2O)=Nc2ccc(S(=O)(=O)O)cc21,4.11% (inactive),–
Nc1nc(N)nc(-c2cc(Cl)ccc2Cl)n1,6.52% (inactive),–
CCCc1ccc(OCC(=O)N2CCN(C(=O)COc3ccc(CCC)cc3OC)CC2)c(OC)c1,-1.05% (inactive),–
Nc1ccc(NCCO)c([N+](=O)[O-])c1,-0.442% (inactive),–
Cc1cccc(C(=O)O)c1O,2.54% (inactive),–
CCCCCCCCCCCC(=O)OCC(C)OC(=O)CCCCC(=O)O (stereo not given),2.17% (inactive),–
CC1(C)CCC[C@]2(C)[C@H]3CCO[C@]3(C)CC[C@@H]12,18.1% (inactive),–
COc1cccc2c1C(=O)c1c(O)c3c(c(O)c1C2=O)C[C@@](O)(C(C)=O)C[C@@H]3O[C@H]1C[C@H](N)[C@H](O)[C@H](C)O1,–,34.9 µM (active)
CCc1cccc(CC)c1NC(=O)CN(CC(=O)O)CC(=O)O,7.28% (inactive),–
Cc1ccc(C(C)C)cc2c(C)ccc1-2,-0.497% (inactive),–
CCC(CC)(CC(=O)Nc1cccc(/C=C/c2nc(C3CCC3)cs2)c1)C(=O)O,-2.24% (inactive),–
CCCNCCC,2.96% [at 81.1 µM] (inactive),–
CN(C)Cc1cc(C(C)(C)C)c(O)c(C(C)(C)C)c1,-8.37% (inactive),–
c1cnccn1,1.93% [at 81.1 µM] (inactive),–
CC1=Nc2ccccc2C1(C)C,13.2% (inactive),–
O=S(=O)(O)c1ccc(N=Nc2c(O)ccc3ccccc23)cc1,-14.6% (inactive),–
CCCC[P+](C)(CCCC)CCCC,-6.36% [at 81.1 µM] (inactive),–

Compound,"activity change, negative = cytotoxicity",Potency
C#Cc1ccc(-c2ccccc2F)cc1,2.87% (inactive),–
CCCCCc1ccc(Cl)cc1,-14% (inactive),–
O=C(O)c1cc(N=Nc2ccc([N+](=O)[O-])cc2)ccc1O,-10.4% (inactive),–
CCn1c2ccccc2c2cc([N+](=O)[O-])ccc21,-11.7% (inactive),–
CCCC(=O)OCCc1ccccc1,8.37% (inactive),–
O[C@@H]([C@H](O)[C@H](O)CBr)[C@H](O)CBr,6.47% (inactive),–
Cc1cc(C(C)(C)C)c(O)c(C)c1Cn1c(=O)n(Cc2c(C)cc(C(C)(C)C)c(O)c2C)c(=O)n(Cc2c(C)cc(C(C)(C)C)c(O)c2C)c1=O,-25.7% (inactive),–
O=c1oc2cc(O)ccc2c2oc3cc(O)ccc3c12,-1.71% (inactive),–
COc1cc(/C=C/c2ccccc2)oc(=O)c1,-2.85% [at 81.1 µM] (inactive),–
CCOC(=O)c1ccc(C2CCC(NC[C@H](O)COc3ccc(O)c(NS(C)(=O)=O)c3)CC2)cc1 (stereo not given in full),–,40.3 µM (active)
CC(C)CCOC(=O)/C=C/c1ccccc1,-0.875% [at 81.1 µM] (inactive),–
CCO[C@@H]1O[C@H](C(COCc2ccccc2)OCc2ccccc2)[C@H](OCc2ccccc2)[C@H]1O (stereo not given in full),13.4% (inactive),–
C#CC1(O)CC[C@H]2[C@@H]3CCC4=CCCC[C@@H]4[C@H]3CC[C@@]21C (stereo not given in full),–,49 µM (active) and 23.7 µM (active)
CCCCCCCC,4.17% (inactive),–
CC(N=C(NC#N)Nc1ccncc1)C(C)(C)C (stereo not given),-0.306% (inactive),–
OCC(F)(F)F,2.78% [at 81.1 µM] (inactive),–
O=C1CCCCCCCCCCCCCCCO1,6.41% (inactive),–
O=c1[nH]c2ccccc2n1CCCN1CCN(C(c2ccccc2)c2ccccc2)CC1,-19.9% (inactive),–
Cc1cc(C)c(/C=C2\C(=O)Nc3ccccc32)[nH]1,-2.74% (inactive),–
CN(C)C(=O)COC(=O)Cc1ccc(OC(=O)c2ccc(N=C(N)N)cc2)cc1,13.8% (inactive),–
